Measured values as given in the supplement of paper PMC4466140.

Experiments:
Assay in all cases: SPOT peptide array binding signal intensity (averaged, normalized) (arbitrary units (background-subtracted, floor 0; scale differs between SH3 domains)); higher = stronger binding of the SH3 domain to the peptide
[1] = target: AgAbp1
Procedure, shortened: (§1)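 Peptides were synthetic 15-mers on cellulose membranes, with every cysteine replaced by serine. They were incubated overnight at 4°C with GST-SH3 domains from four yeast species at 10 μg/ml in TBS-based blocking buffer. Binding signal, the replicate-averaged normalized and background-subtracted spot intensity, is in arbitrary units that differ between domains.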

[2] = target: AgBbc1
Procedure, shortened: as §1

[3] = target: AgBem1-D1
Procedure, shortened: as §1

[4] = target: AgBzz1-D1
Procedure, shortened: as §1

[5] = target: AgBzz1-D2
Procedure, shortened: as §1

[6] = target: AgCyk3
Procedure, shortened: as §1

[7] = target: AgFus1
Procedure, shortened: as §1

[8] = target: AgHof1
Procedure, shortened: as §1

[9] = target: AgHse1
Procedure, shortened: as §1

[10] = target: AgLsb1
Procedure, shortened: as §1

[11] = target: AgLsb4
Procedure, shortened: as §1

[12] = target: AgMyo5
Procedure, shortened: as §1

[13] = target: AgNbp2
Procedure, shortened: as §1

[14] = target: AgRvs167
Procedure, shortened: as §1

[15] = target: AgSho1
Procedure, shortened: as §1

[16] = target: AgSla1-D1-D2
Procedure, shortened: as §1

[17] = target: AgSla1-D3
Procedure, shortened: as §1

[18] = target: CaAbp1-D1
Procedure, shortened: as §1

[19] = target: CaAbp1-D2
Procedure, shortened: as §1

[20] = target: CaBbc1
Procedure, shortened: as §1

[21] = target: CaBem1-D1
Procedure, shortened: as §1

[22] = target: CaBzz1-D1
Procedure, shortened: as §1

[23] = target: CaBzz1-D2
Procedure, shortened: as §1

[24] = target: CaCyk3
Procedure, shortened: as §1

[25] = target: CaFus1
Procedure, shortened: as §1

[26] = target: CaHof1
Procedure, shortened: as §1

[27] = target: CaHse1
Procedure, shortened: as §1

[28] = target: CaLsb1
Procedure, shortened: as §1

[29] = target: CaLsb4
Procedure, shortened: as §1

[30] = target: CaMyo5
Procedure, shortened: as §1

[31] = target: CaNbp2
Procedure, shortened: as §1

[32] = target: CaRvs167
Procedure, shortened: as §1

[33] = target: CaRvs167-3
Procedure, shortened: as §1

[34] = target: CaSho1
Procedure, shortened: as §1

[35] = target: CaSla1-D1-D2
Procedure, shortened: as §1

[36] = target: CaSla1-D3
Procedure, shortened: as §1

[37] = target: ScAbp1
Procedure, shortened: as §1

[38] = target: ScBbc1
Procedure, shortened: as §1

[39] = target: ScBem1-D1
Procedure, shortened: as §1

[40] = target: ScBzz1-D1
Procedure, shortened: as §1

[41] = target: ScBzz1-D2
Procedure, shortened: as §1

[42] = target: ScCyk3
Procedure, shortened: as §1

[43] = target: ScFus1
Procedure, shortened: as §1

[44] = target: ScHof1
Procedure, shortened: as §1

[45] = target: ScHse1
Procedure, shortened: as §1

[46] = target: ScLsb1
Procedure, shortened: as §1

[47] = target: ScLsb2
Procedure, shortened: as §1

[48] = target: ScLsb3
Procedure, shortened: as §1

[49] = target: ScLsb4
Procedure, shortened: as §1

[50] = target: ScMyo3
Procedure, shortened: as §1

[51] = target: ScMyo5
Procedure, shortened: as §1

[52] = target: ScNbp2
Procedure, shortened: as §1

[53] = target: ScPex13
Procedure, shortened: as §1

[54] = target: ScRvs167
Procedure, shortened: as §1

[55] = target: ScSho1
Procedure, shortened: as §1

[56] = target: ScSla1-D1-D2
Procedure, shortened: as §1

[57] = target: ScSla1-D3
Procedure, shortened: as §1

[58] = target: SpAbp1-D1
Procedure, shortened: as §1

[59] = target: SpBbc1
Procedure, shortened: as §1

[60] = target: SpBzz1-D1
Procedure, shortened: as §1

[61] = target: SpBzz1-D2
Procedure, shortened: as §1

[62] = target: SpCyk3
Procedure, shortened: as §1

[63] = target: SpHof1
Procedure, shortened: as §1

[64] = target: SpHof1-2
Procedure, shortened: as §1

[65] = target: SpHof1-3
Procedure, shortened: as §1

[66] = target: SpHse1
Procedure, shortened: as §1

[67] = target: SpLsb1
Procedure, shortened: as §1

[68] = target: SpLsb4
Procedure, shortened: as §1

[69] = target: SpMyo1
Procedure, shortened: as §1

[70] = target: SpNbp2
Procedure, shortened: as §1

[71] = target: SpPex13
Procedure, shortened: as §1

[72] = target: SpRvs167
Procedure, shortened: as §1

[73] = target: SpSla1-D1-D2
Procedure, shortened: as §1

[74] = target: SpSla1-D3
Procedure, shortened: as §1

B1: unnamed (peptide)
chain: VDFTLPPPPPPPGLD
**Q.** Which results are given for B1?
**A.** SPOT peptide array binding signal intensity [1]: 4; SPOT peptide array binding signal intensity [2]: ≤ 0; SPOT peptide array binding signal intensity [3]: ≤ 0; SPOT peptide array binding signal intensity [4]: ≤ 0; SPOT peptide array binding signal intensity [5]: ≤ 0; SPOT peptide array binding signal intensity [6]: ≤ 0; SPOT peptide array binding signal intensity [7]: ≤ 0; SPOT peptide array binding signal intensity [8]: 27.8; SPOT peptide array binding signal intensity [9]: 32; SPOT peptide array binding signal intensity [10]: 1.5; SPOT peptide array binding signal intensity [11]: ≤ 0; SPOT peptide array binding signal intensity [12]: 1660; SPOT peptide array binding signal intensity [13]: ≤ 0; SPOT peptide array binding signal intensity [14]: 1.67; SPOT peptide array binding signal intensity [15]: ≤ 0; SPOT peptide array binding signal intensity [16]: 2; SPOT peptide array binding signal intensity [17]: 0.5; SPOT peptide array binding signal intensity [18]: ≤ 0; SPOT peptide array binding signal intensity [19]: 9; SPOT peptide array binding signal intensity [20]: ≤ 0; SPOT peptide array binding signal intensity [21]: ≤ 0; SPOT peptide array binding signal intensity [22]: 230; SPOT peptide array binding signal intensity [23]: ≤ 0; SPOT peptide array binding signal intensity [24]: ≤ 0; SPOT peptide array binding signal intensity [25]: ≤ 0; SPOT peptide array binding signal intensity [26]: 0.5; SPOT peptide array binding signal intensity [27]: ≤ 0; SPOT peptide array binding signal intensity [28]: ≤ 0; SPOT peptide array binding signal intensity [29]: ≤ 0; SPOT peptide array binding signal intensity [30]: 29; SPOT peptide array binding signal intensity [31]: ≤ 0; SPOT peptide array binding signal intensity [32]: 1; SPOT peptide array binding signal intensity [33]: 0.25; SPOT peptide array binding signal intensity [34]: ≤ 0; SPOT peptide array binding signal intensity [35]: ≤ 0; SPOT peptide array binding signal intensity [36]: ≤ 0; SPOT peptide array binding signal intensity [37]: ≤ 0; SPOT peptide array binding signal intensity [38]: ≤ 0; SPOT peptide array binding signal intensity [39]: ≤ 0; SPOT peptide array binding signal intensity [40]: 6; SPOT peptide array binding signal intensity [41]: ≤ 0; SPOT peptide array binding signal intensity [42]: 1; SPOT peptide array binding signal intensity [43]: ≤ 0; SPOT peptide array binding signal intensity [44]: 17.8; SPOT peptide array binding signal intensity [45]: ≤ 0; SPOT peptide array binding signal intensity [46]: ≤ 0; SPOT peptide array binding signal intensity [47]: 1.5; SPOT peptide array binding signal intensity [48]: ≤ 0; SPOT peptide array binding signal intensity [49]: ≤ 0; SPOT peptide array binding signal intensity [50]: 1810; SPOT peptide array binding signal intensity [51]: 1800; SPOT peptide array binding signal intensity [52]: ≤ 0; SPOT peptide array binding signal intensity [53]: 4.75; SPOT peptide array binding signal intensity [54]: 2.33; SPOT peptide array binding signal intensity [55]: ≤ 0; SPOT peptide array binding signal intensity [56]: ≤ 0; SPOT peptide array binding signal intensity [57]: ≤ 0; SPOT peptide array binding signal intensity [58]: ≤ 0; SPOT peptide array binding signal intensity [59]: 0.5; SPOT peptide array binding signal intensity [60]: 1630; SPOT peptide array binding signal intensity [61]: 7; SPOT peptide array binding signal intensity [62]: 1; SPOT peptide array binding signal intensity [63]: ≤ 0; SPOT peptide array binding signal intensity [64]: 0.75; SPOT peptide array binding signal intensity [65]: 1.75; SPOT peptide array binding signal intensity [66]: 11; SPOT peptide array binding signal intensity [67]: 0.5; SPOT peptide array binding signal intensity [68]: ≤ 0; SPOT peptide array binding signal intensity [69]: 1110; SPOT peptide array binding signal intensity [70]: ≤ 0; SPOT peptide array binding signal intensity [71]: ≤ 0; SPOT peptide array binding signal intensity [72]: 1; SPOT peptide array binding signal intensity [73]: ≤ 0; SPOT peptide array binding signal intensity [74]: ≤ 0
